Measured values reported in the supplement of paper PMC10849652.
The full data set covers some 7,900 targets. This sample favours those with a hit. About 0.6% of all pairs of compound and target were hits.

What was measured:
Assay in all cases: log2 fold change, soluble protein after heating vs DMSO (PISA); higher = thermal stabilisation; K562 cells, 10 uM, 30 min; active = over 0.2 and 3.5 SD of the protein, either way, in both replicates (recomputed)
[1] = compound: NC(=O)Nc1cc(-c2cccc(F)c2)sc1C(=O)N[C@H]1CCCNC1
Summary of the method: (§1)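 Values are thermal stability changes relative to control samples and are taken from duplicates. They are stated as log2 fold changes. Before quantification by TMTpro 16plex LC-MS/MS with equalised channel sums, K562 cells at 2×10^6 cells/mL were treated with 10 μM compound for 30 min, heated in aliquots for 3 min across 48°C-58°C, pooled, extracted in PBS with 0.5% NP-40 at 4°C, and centrifuged at 21,000xg for 90 min to give the soluble supernatant.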

[2] = compound: NC(=O)c1cnc(N[C@@H]2CCCC[C@@H]2N)nc1Nc1cccc(-n2nccn2)c1
Summary of the method: as §1

[3] = compound: NC1(c2ccc(-c3nc4ccn5c(=O)[nH]nc5c4cc3-c3ccccc3)cc2)CCC1
Summary of the method: as §1

[4] = compound: NCC(=O)Nc1ccc(-n2nc(C(F)(F)F)cc2-c2ccc3c(ccc4ccccc43)c2)cc1
Summary of the method: as §1

[5] = compound: Nc1ccccc1NC(=O)c1ccc(CNC(=O)OCc2cccnc2)cc1 [entinostat]
Summary of the method: as §1

[6] = compound: O=C(CCCCCCC(=O)Nc1ccccc1)NO [vorinostat]
Summary of the method: as §1

[7] = compound: O=C(CCCCCCNC(=O)c1cnc(N(c2ccccc2)c2ccccc2Cl)nc1)NO [citarinostat]
Summary of the method: as §1

[8] = compound: O=C(O)c1ccc2c(c1)nc(Nc1cccc(Cl)c1)c1ccncc12 [silmitasertib]
Summary of the method: as §1

[9] = compound: O=C1NC(=O)C(c2cnc3ccccn23)=C1c1cn2c3c(cc(F)cc13)CN(C(=O)N1CCCCC1)CC2
Summary of the method: as §1

[10] = compound: c1cc(OCCN2CCCCC2)cc(-c2n[nH]c3ccc(-c4nnc[nH]4)cc23)c1
Summary of the method: as §1

Measured: log2 fold change

DAG1 (UniProt Q14118)
inactive: [1] -0.035 | [2] 0.123 | [3] 0.081 | [4] -0.054 | [5] -0.013 | [6] 0.023 | [7] -0.015 | [8] -0.005 | [9] -0.015 | [10] -0.001

FAM118B (UniProt Q9BPY3)
Chain of UniProt Q9BPY3 (Q9BPY3 whole entry, looked up): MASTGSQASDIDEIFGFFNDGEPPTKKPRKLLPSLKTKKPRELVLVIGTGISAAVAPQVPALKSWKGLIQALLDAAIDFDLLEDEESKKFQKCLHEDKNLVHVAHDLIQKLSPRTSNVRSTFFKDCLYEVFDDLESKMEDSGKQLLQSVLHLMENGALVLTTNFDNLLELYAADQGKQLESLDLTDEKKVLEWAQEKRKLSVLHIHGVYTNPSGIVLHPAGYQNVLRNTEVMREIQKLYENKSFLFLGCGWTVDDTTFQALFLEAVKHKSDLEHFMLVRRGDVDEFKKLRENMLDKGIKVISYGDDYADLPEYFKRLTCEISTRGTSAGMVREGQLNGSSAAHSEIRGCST
inactive: [1] -0.034 | [2] -0.118 | [4] -0.027 | [5] 0.047 | [6] 0.064 | [7] 0.052 | [8] -0.082 | [9] -0.13 | [10] -0.078
active: [3] -0.381

CYP51A1 (UniProt Q16850)
active: [9] 0.964
inactive: [1] -0.018 | [2] -0.004 | [3] 0.024 | [4] -0.033 | [5] -0.045 | [6] 0.119 | [7] 0.006 | [8] 0.001 | [10] -0.112

EDEM2 (UniProt Q9BV94)
inactive: [1] 0.004 | [2] -0.108 | [3] -0.054 | [4] -0.039 | [5] -0.003 | [6] 0.001 | [8] 0.027 | [9] -0.029

EIF2AK1 (UniProt Q9BQI3)
inactive: [1] -0.034 | [2] 0.018 | [3] -0.023 | [4] 0.001 | [5] 0.129 | [6] -0.058 | [8] 0 | [9] 0.133

DFFB (UniProt O76075)
inactive: [1] 0.028 | [2] -0.064 | [3] -0.037 | [4] 0.069 | [5] 0 | [6] 0.016 | [7] 0.057 | [8] 0.087 | [9] 0.048 | [10] -0.08

EIF4G3 isoform 3 (UniProt O43432)
inactive: [1] 0.012 | [2] -0.092 | [3] -0.062 | [4] -0.016 | [5] 0.01 | [7] -0.114 | [8] 0.146
active: [10] -0.515

EPHB4 (UniProt P54760)
inactive: [1] -0.207 | [3] -0.102 | [5] 0.122 | [8] 0.18

ELF1 (UniProt P32519)
Chain of UniProt P32519 (P32519 whole entry, looked up): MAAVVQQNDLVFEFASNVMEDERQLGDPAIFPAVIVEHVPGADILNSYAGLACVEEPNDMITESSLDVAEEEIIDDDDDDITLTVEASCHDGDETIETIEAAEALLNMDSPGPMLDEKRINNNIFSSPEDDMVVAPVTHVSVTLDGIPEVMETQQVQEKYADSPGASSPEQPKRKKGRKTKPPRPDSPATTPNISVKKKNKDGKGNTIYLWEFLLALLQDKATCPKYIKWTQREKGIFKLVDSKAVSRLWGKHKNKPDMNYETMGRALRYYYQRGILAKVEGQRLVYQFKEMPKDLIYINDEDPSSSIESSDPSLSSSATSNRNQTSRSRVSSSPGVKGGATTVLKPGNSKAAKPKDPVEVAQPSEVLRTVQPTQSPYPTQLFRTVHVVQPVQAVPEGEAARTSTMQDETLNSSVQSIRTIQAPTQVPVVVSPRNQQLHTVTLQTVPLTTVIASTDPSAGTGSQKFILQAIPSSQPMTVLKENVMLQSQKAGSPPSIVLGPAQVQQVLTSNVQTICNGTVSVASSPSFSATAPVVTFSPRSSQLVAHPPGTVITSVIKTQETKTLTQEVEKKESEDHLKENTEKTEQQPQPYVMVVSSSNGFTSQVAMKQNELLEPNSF
inactive: [1] -0.124 | [2] -0.044 | [5] -0.11 | [7] -0.089 | [9] -0.075 | [10] -0.18

EPHX2 (UniProt E5RI53)
inactive: [9] -0.058

DNAJB1 (UniProt M0R128)
inactive: [4] -0.151

EEF2K (UniProt O00418)
inactive: [3] -0.119 | [4] -0.114 | [6] 0.19 | [7] -0.05 | [8] 0.216 | [9] 0.178 | [10] 0.012

DENND1A isoform 6 (UniProt Q8TEH3)
inactive: [4] -0.119

ENTR1 (UniProt Q96C92)
inactive: [4] -0.284

EIF2AK3 (UniProt Q9NZJ5)
inactive: [2] 0.056 | [3] -0.211 | [6] -0.02 | [7] -0.039 | [8] -0.085 | [9] 0.127 | [10] 0.097

F2RL3 (UniProt Q96RI0)
inactive: [2] 0.003 | [4] -0.085

DDX46, A0A0C4DG89
inactive: [3] -0.177 | [8] -0.288 | [9] -0.148

CTNNBL1 (UniProt Q8WYA6)
inactive: [4] 0.175 | [7] 0.057 | [10] -0.068

DHPS (UniProt M0R1T2)
inactive: [1] 0.063 | [5] 0.072

FAM117B (UniProt Q6P1L5)
Chain of UniProt Q6P1L5 (Q6P1L5 whole entry, looked up): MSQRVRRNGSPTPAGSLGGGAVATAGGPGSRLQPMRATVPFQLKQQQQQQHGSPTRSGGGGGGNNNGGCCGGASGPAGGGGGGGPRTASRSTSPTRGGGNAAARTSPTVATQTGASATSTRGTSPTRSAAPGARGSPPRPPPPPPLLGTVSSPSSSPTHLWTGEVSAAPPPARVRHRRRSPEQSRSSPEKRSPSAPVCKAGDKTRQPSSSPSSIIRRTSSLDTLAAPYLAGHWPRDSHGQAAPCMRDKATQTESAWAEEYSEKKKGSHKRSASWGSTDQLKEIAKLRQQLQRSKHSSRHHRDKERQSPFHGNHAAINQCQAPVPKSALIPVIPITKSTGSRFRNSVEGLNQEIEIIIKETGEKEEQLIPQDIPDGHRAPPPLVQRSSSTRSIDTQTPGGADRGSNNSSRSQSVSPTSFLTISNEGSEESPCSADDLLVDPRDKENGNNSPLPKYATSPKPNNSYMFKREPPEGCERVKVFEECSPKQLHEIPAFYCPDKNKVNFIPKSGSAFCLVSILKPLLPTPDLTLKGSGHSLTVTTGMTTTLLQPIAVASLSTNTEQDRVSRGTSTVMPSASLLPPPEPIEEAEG
inactive: [2] -0.159 | [4] 0.229 | [6] 0.059 | [7] -0.047 | [9] -0.144 | [10] 0.105

EDRF1 (UniProt Q3B7T1)
inactive: [1] -0.062 | [3] -0.044 | [5] -0.055 | [6] 0.083 | [7] -0.044 | [8] -0.031 | [9] -0.057 | [10] -0.103

DNAL1 (UniProt Q4LDG9)
inactive: [2] 0.035 | [4] 0.05 | [9] -0.26

FAM160A2 isoform 2 (UniProt Q8N612)
inactive: [3] 0.158 | [4] -0.26 | [6] -0.009 | [7] -0.154 | [8] 0.057 | [9] 0.026 | [10] 0.068

CYP24A1 (UniProt Q07973)
inactive: [2] 0.045 | [3] 0.43 | [4] 0.21 | [6] 0.067 | [7] -0.002 | [8] 0.099 | [10] 0.109

DOLPP1 (UniProt Q86YN1)
inactive: [2] -0.102 | [3] -0.053 | [4] -0.003 | [7] 0.075 | [8] 0.008 | [10] -0.007

DCAF12 (UniProt Q5T6F0)
Chain of UniProt Q5T6F0 (Q5T6F0 whole entry, looked up): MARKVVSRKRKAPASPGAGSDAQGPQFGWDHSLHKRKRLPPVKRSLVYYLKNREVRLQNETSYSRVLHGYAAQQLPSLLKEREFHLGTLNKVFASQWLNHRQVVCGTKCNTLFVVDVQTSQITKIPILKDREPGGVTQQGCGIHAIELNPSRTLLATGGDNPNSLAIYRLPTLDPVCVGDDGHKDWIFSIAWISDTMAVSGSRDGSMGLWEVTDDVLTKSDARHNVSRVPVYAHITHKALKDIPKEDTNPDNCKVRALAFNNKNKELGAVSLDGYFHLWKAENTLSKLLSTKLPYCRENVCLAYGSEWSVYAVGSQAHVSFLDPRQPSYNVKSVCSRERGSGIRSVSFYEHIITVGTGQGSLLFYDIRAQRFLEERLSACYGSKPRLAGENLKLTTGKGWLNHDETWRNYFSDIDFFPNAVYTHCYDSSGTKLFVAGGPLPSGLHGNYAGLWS
inactive: [1] -0.025 | [3] -0.201 | [5] -0.003 | [6] -0.021 | [7] -0.033 | [8] 0.051 | [10] 0.055

ENTPD7 (UniProt Q9NQZ7)
inactive: [1] 0.024 | [3] -0.052 | [5] 0.236 | [7] 0.131 | [8] -0.357 | [9] -0.098 | [10] -0.138

DNM2 isoform 4 (UniProt P50570)
Chain of UniProt P50570 (P50570 whole entry, looked up): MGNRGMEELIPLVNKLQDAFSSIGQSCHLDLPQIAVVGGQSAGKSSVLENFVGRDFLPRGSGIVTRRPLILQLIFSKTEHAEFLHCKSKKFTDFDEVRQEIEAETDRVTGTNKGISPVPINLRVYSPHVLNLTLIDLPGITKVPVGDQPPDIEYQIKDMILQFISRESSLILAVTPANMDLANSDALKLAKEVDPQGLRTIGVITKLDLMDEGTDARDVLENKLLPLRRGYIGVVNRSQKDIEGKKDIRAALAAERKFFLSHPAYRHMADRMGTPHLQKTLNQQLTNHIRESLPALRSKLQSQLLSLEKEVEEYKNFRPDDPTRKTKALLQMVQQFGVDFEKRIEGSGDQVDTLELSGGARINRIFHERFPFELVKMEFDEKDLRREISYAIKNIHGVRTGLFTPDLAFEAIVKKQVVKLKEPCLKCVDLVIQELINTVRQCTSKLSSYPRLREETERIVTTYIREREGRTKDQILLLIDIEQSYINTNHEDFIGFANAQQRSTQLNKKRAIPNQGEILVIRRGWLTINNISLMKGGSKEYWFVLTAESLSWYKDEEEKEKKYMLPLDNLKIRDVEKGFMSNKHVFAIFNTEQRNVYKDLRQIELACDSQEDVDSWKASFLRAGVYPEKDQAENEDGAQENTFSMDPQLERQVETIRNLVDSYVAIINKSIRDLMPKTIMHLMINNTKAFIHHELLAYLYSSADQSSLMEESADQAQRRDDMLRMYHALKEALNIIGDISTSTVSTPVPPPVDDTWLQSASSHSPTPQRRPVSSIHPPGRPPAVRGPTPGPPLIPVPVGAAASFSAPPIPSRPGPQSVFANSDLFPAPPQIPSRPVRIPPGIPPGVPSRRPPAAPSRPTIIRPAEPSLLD
inactive: [1] -0.033 | [3] -0.318 | [5] 0.342 | [6] -0.068 | [7] -0.113 | [8] 0.116 | [9] 0.19 | [10] 0.06

ERF (UniProt P50548)
Chain of UniProt P50548 (P50548 whole entry, looked up): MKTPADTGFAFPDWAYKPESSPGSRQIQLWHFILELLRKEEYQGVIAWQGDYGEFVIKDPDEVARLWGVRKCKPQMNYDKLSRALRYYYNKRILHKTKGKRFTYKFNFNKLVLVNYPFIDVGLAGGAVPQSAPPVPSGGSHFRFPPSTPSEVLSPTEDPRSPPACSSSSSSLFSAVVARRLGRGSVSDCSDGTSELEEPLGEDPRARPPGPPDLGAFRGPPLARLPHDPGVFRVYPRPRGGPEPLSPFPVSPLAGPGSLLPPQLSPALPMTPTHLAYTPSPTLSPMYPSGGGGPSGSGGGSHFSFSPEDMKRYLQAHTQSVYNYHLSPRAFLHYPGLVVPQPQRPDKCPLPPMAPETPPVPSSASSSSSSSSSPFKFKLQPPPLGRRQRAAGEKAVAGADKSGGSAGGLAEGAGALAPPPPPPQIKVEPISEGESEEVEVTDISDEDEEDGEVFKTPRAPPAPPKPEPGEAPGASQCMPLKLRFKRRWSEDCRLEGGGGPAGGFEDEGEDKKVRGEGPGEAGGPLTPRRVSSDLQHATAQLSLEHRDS
inactive: [1] -0.53 | [5] -0.019 | [6] 0.023 | [9] -0.273

FAM135A (UniProt Q9P2D6)
inactive: [1] 0.069 | [4] -0.024 | [5] -0.03 | [9] -0.088

ELOVL7 (UniProt A1L3X0)
inactive: [2] -0.001 | [9] -0.09

EEF1D isoform 3 (UniProt P29692)
inactive: [3] 0.2 | [8] -0.401

DOP1A (UniProt Q5JWR5)
inactive: [3] 0.106 | [4] -0.051 | [8] -0.056 | [9] 0

CWF19L2 (UniProt Q2TBE0)
inactive: [1] 0.129 | [2] 0.013 | [5] -0.134 | [6] -0.184 | [7] 0.13 | [10] -0.001

EHBP1 (UniProt Q8NDI1)
inactive: [2] -0.092 | [3] 0.017 | [6] -0.034 | [7] -0.009 | [8] 0.087 | [10] -0.14

EIF4G1 (UniProt Q04637)
inactive: [2] -0.14 | [4] -0.075 | [6] 0.085

DNAJC24 (UniProt Q6P3W2)
inactive: [1] 0.023 | [3] 0.011 | [4] -0.129 | [5] 0.055 | [7] 0.102 | [8] 0.052 | [9] -0.059 | [10] -0.169

DERPC (UniProt P0CG12)
inactive: [3] 0.008 | [4] -0.16 | [6] -0.042 | [7] -0.049 | [8] -0.024 | [10] -0.045

FADS1 (UniProt F5GYH4)
inactive: [4] -0.191

ELMO1 (UniProt Q92556)
inactive: [1] -0.07 | [3] -0.146 | [4] -0.316 | [5] 0.093 | [8] 0.04 | [9] -0.104

EID1 (UniProt Q9Y6B2)
inactive: [1] -0.078 | [3] -0.055 | [5] 0.086 | [6] -0.457 | [8] -0.156 | [9] -0.652

CTSS (UniProt P25774)
inactive: [1] -0.054 | [4] 0.053 | [5] -0.013 | [6] 0.15 | [7] 0.19 | [10] -0.089

DCAF4 (UniProt Q8WV16)
inactive: [1] -0.046 | [3] -0.127 | [5] 0.005 | [6] 0.238 | [7] -0.1 | [8] 0.066 | [9] -0.096 | [10] -0.094

DDB1 isoform 2 (UniProt Q16531)
Chain of UniProt Q16531 (Q16531 whole entry, looked up): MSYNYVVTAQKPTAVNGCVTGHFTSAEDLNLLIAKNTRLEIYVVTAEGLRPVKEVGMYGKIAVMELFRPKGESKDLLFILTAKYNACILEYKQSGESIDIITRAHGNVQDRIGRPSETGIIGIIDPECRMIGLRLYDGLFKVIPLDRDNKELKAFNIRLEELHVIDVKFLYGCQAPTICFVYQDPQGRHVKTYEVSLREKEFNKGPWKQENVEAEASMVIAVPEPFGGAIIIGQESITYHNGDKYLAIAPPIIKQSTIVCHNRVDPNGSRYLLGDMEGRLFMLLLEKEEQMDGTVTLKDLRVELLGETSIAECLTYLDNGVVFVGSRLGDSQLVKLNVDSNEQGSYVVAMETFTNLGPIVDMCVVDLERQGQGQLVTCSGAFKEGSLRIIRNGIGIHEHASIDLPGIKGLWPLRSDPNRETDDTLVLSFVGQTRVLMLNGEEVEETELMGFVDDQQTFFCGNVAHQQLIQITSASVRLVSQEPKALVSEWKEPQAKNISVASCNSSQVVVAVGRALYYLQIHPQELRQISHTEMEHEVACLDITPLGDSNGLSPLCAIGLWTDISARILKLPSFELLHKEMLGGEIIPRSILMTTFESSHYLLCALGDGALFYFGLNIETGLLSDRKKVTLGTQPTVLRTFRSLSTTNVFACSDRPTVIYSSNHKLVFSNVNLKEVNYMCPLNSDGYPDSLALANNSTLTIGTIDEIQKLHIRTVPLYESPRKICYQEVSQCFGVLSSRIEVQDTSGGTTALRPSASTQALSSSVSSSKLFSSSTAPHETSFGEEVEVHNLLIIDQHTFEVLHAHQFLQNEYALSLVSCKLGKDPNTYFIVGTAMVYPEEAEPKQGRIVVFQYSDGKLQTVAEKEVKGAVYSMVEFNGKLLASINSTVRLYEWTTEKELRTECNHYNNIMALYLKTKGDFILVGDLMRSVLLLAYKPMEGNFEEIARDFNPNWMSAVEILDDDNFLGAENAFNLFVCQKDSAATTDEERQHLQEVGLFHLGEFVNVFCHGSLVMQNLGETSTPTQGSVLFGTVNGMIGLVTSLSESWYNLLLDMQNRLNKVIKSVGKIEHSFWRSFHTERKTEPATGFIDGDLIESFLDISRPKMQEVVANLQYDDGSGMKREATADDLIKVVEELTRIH
inactive: [1] -0.295 | [5] -0.237 | [6] -0.032 | [7] -0.203 | [9] -0.09 | [10] -0.12

DLK1 (UniProt P80370)
Chain of UniProt P80370 (P80370 whole entry, looked up): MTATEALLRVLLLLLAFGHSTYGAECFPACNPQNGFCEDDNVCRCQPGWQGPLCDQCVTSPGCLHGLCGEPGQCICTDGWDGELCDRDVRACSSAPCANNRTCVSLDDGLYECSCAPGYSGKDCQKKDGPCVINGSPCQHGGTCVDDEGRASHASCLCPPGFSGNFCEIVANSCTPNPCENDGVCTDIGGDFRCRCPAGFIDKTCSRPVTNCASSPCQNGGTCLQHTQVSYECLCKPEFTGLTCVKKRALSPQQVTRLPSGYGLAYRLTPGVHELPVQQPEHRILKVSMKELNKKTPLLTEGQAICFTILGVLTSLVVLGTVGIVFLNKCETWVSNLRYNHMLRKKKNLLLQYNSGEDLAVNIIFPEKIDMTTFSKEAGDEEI
inactive: [4] -0.061 | [7] -0.018 | [9] -0.109 | [10] -0.203

DNAH10 (UniProt Q8IVF4)
inactive: [1] 0.057 | [3] -0.045 | [4] 0.026 | [5] -0.041 | [6] 0.083 | [7] 0.242 | [8] -0.101 | [9] -0.102 | [10] 0.172

DNAH5 (UniProt Q8TE73)
inactive: [1] -0.029 | [3] -0.077 | [4] 0.016 | [5] -0.037 | [6] -0.103 | [7] 0.047 | [8] 0.001 | [9] 0.014 | [10] 0.029
